# Reference: PubChem BioAssay
# The source made the active and inactive calls.
# What was measured:
# [1] = tested on: PRMT1 (protein arginine N-methyltransferase 1); assay: PRMT1 binders on small-molecule microarrays, primary screen, biochemical, small-molecule microarray, 635 nm fluorescence (AID 1088); conditions: small-molecule microarray binding, higher = more signal;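 further: binding of Prmt1 protein to compounds spotted on small-molecule microarray slides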
# [2] = yeast growth modulation, basal conditions, primary screen, YJM789 clinical isolate, OD600, 24 h (AID 1089);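 further: growth of clinical yeast isolate S. cerevisiae YJM 789 seeded 1000 cells per well; test concentration not given here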; conditions: S. cerevisiae YJM789 growth, higher = more signal, called active from +8 up or from −8 down
# [3] = fission yeast growth modulation, primary screen, strain 972, OD600, 24 h, no modulator (AID 1090);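 further: basal condition with compound alone and no growth modifier present; test concentration not given here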; conditions: S. pombe 972 growth, higher = more signal, called active from +8 up or from −8 down
# [4] = S. cerevisiae growth modulation with rapamycin, primary screen, strain BY4716, OD600, 96 h (AID 1091); conditions: higher = more signal, called active from +8 up or from −8 down; further: test concentration not given here
# [5] = molecular target: Torsin-1A-interacting protein 2 (Homo sapiens) (UniProt Q8NFQ8); assay: LULL1 binders on small-molecule microarray, primary screen, cell lysate, human LULL1 lysate, 635/667 nm fluorescence (AID 1092); conditions: hLULL1 lysate binding, 635 nm fluorescence, higher = more signal;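 further: probe is lysate of COS7 cells overexpressing human LULL1; score merges per-feature 667 nm fluorescence with signal-to-noise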
# Chain of Torsin-1A-interacting protein 2 (Homo sapiens) (Q8NFQ8 whole entry, looked up): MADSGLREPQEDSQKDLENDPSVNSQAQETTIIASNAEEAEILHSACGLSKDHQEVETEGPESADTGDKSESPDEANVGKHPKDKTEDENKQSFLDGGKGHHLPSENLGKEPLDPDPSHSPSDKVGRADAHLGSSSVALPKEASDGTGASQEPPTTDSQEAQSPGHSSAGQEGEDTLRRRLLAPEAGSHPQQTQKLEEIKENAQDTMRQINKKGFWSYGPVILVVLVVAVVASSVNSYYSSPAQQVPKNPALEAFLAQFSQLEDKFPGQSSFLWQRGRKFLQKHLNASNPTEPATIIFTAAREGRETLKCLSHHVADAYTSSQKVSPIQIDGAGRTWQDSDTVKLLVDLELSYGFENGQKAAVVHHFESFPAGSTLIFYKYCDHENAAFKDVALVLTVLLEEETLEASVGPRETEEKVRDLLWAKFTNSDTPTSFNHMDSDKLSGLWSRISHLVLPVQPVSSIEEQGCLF
# [6] = E. coli growth modulation, two-sided OD650, primary screen, E. coli filamentation project, strain DRC41, 24 h (AID 1093); conditions: OD650, 24 h, higher = more signal, called active from +8 up or from −8 down;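 further: MC1000 strain lacking acrAB efflux and sulA so SOS filamentation is blocked; test concentration not given here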
# [7] = small-molecule microarray binders of probe aLefty2, primary screen, biochemical, biotinylated probe, 635/667 nm fluorescence (AID 1094); conditions: higher = more signal;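 further: score merges spot fluorescence near 667 nm with spot signal-to-noise ratio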
# [8] = tested on: Noggin (protein binding on small-molecule microarray); assay: Noggin binders on small-molecule microarray, primary screen, biochemical, 635/667 nm fluorescence (AID 1095); conditions: 635 nm fluorescence, higher = more signal;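 further: score merges 667 nm feature fluorescence with signal to noise over triplicate slides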
# [9] = molecular target: Neurogenic locus notch homolog protein 3 (Homo sapiens) (UniProt Q9UM47); assay: NOTCH3 binders on small-molecule microarray, primary screen, biochemical, 635/667 nm fluorescence (AID 1096); conditions: NOTCH3 binding, 635 nm fluorescence, higher = more signal
# Chain of Neurogenic locus notch homolog protein 3 (Homo sapiens) (Q9UM47 whole entry, looked up): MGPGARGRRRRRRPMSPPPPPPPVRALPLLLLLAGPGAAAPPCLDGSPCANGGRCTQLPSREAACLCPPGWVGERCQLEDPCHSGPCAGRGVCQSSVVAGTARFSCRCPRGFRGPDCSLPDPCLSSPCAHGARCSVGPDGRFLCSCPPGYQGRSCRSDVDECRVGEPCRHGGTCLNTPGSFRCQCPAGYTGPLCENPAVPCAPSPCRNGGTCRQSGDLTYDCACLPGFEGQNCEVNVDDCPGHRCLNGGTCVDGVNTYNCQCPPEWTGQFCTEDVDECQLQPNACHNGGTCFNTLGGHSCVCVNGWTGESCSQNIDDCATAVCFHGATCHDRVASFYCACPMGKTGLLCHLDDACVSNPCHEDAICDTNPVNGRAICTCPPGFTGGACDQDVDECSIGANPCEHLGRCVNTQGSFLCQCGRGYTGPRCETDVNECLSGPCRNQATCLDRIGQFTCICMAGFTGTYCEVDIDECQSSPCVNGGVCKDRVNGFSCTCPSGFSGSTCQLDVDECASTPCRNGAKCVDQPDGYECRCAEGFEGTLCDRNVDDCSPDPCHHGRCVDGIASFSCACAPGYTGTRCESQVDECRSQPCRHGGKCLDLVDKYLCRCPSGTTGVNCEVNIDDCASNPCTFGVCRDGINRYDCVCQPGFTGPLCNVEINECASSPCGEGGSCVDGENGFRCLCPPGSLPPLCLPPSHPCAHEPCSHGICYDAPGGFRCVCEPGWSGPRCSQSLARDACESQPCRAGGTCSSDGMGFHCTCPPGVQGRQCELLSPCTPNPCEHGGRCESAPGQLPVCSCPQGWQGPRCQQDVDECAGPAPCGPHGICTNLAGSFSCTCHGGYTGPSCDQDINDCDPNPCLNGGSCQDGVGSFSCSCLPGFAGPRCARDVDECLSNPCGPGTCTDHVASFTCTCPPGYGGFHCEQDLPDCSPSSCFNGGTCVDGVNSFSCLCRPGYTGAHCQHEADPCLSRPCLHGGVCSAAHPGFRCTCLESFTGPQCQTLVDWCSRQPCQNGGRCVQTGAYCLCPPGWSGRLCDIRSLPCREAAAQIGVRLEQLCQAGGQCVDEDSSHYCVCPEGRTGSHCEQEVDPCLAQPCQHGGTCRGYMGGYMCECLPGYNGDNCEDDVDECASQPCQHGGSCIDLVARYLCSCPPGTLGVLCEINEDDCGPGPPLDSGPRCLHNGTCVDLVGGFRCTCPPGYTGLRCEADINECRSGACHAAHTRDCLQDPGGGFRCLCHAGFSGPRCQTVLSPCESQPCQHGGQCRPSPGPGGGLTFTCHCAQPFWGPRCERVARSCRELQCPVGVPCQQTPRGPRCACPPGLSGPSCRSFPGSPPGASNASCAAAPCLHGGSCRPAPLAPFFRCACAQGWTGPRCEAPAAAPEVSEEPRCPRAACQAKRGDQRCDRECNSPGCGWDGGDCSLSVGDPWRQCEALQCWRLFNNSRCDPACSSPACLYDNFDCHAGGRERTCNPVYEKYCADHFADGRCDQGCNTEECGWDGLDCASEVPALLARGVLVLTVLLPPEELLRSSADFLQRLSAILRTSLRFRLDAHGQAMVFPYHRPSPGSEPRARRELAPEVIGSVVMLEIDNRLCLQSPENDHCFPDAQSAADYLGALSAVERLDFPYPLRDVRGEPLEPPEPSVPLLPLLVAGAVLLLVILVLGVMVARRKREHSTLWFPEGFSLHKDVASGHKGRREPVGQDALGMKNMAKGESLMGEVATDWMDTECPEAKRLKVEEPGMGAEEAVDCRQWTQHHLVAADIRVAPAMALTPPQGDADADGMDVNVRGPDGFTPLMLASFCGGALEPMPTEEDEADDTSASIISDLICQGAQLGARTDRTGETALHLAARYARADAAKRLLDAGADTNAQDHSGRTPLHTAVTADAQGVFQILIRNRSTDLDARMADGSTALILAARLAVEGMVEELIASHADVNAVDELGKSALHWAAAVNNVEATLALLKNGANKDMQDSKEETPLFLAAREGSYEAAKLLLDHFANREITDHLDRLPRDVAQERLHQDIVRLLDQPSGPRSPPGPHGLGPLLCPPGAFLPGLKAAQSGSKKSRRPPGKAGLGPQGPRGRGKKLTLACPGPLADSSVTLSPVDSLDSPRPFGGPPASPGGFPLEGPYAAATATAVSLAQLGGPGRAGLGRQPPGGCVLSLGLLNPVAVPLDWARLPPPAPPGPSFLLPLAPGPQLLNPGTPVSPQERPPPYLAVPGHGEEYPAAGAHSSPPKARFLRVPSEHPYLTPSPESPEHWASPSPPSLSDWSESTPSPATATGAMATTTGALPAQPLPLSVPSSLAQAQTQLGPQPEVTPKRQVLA
# [10] = small-molecule microarray binders of probe aEGFR, primary screen, biochemical, biotinylated probe, 635/667 nm fluorescence (AID 1097); conditions: higher = more signal;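 further: probe is a biotinylated anti-EGFR antibody binding compounds printed on slides; score combines fluorescence near 667 nm and signal to noise of each spot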
# [11] = tested on: Plasmodium falciparum Sir2 (PF13_0152, Sir2A); assay: pfSir2 binders on small-molecule microarrays, primary screen, biochemical, small-molecule microarray, 635 nm fluorescence (AID 1098); conditions: small-molecule microarray binding, fluorescence 635 nm; higher = more signal;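 further: score merges spot fluorescence intensity with its signal-to-noise ratio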
# [12] = small-molecule microarray binders of probe aDKK1, primary screen, biochemical, biotinylated probe, 635/667 nm fluorescence (AID 1099); conditions: higher = more signal;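 further: score merges 667nm spot fluorescence with signal to noise across triplicate slides; reference of the scale not given here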
# [13] = small-molecule microarray binders of probe aCHRDL2, primary screen, biochemical, biotinylated probe, 635/667 nm fluorescence (AID 1100); conditions: higher = more signal
# [14] = splicing luciferase reporter signal modulators, primary screen, spliceosome inhibition project, cell-based, HEK293, splice +/- reporter (AID 1101); conditions: luminescence, 24 h, higher = more signal, called active from +8 up or from −8 down;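 further: HEK293 cells carrying a splicing-competent luciferase reporter gene; test concentration not given here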
# [15] = molecular target: Fibroblast growth factor 10 (Homo sapiens) (UniProt O15520); assay: FGF10 binders on small-molecule microarrays, primary screen, biochemical, small-molecule microarray, 635 nm fluorescence (AID 1102); conditions: FGF10 binding, fluorescence 635 nm, higher = more signal
# Chain of Fibroblast growth factor 10 (Homo sapiens) (O15520 whole entry, looked up): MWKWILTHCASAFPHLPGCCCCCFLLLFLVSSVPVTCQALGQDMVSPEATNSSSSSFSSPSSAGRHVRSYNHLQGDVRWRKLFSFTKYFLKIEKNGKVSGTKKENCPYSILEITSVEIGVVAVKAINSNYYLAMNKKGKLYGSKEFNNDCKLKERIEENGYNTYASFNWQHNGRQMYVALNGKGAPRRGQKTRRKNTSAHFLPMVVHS
# [16] = tested on: glycogen synthase kinase-3 (GSK3A per assay name; protocol says GSK3B); assay: GSK3 binders on small-molecule microarrays, primary screen, biochemical, small-molecule microarray, 635 nm fluorescence, GSK3A (AID 1103); conditions: small-molecule microarray binding, fluorescence 635 nm; higher = more signal; further: the record names both GSK3A and GSK3B
# [17] = molecular target: Epidermal growth factor receptor (Homo sapiens) (UniProt P00533); assay: EGFR binders on small-molecule microarrays, primary screen, biochemical, small-molecule microarray, 635 nm fluorescence (AID 1104); conditions: EGFR binding, higher = more signal;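 further: score merges 667 nm emission intensity with spot signal to noise over triplicate slides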
# Chain of Epidermal growth factor receptor (Homo sapiens) (P00533 whole entry, looked up): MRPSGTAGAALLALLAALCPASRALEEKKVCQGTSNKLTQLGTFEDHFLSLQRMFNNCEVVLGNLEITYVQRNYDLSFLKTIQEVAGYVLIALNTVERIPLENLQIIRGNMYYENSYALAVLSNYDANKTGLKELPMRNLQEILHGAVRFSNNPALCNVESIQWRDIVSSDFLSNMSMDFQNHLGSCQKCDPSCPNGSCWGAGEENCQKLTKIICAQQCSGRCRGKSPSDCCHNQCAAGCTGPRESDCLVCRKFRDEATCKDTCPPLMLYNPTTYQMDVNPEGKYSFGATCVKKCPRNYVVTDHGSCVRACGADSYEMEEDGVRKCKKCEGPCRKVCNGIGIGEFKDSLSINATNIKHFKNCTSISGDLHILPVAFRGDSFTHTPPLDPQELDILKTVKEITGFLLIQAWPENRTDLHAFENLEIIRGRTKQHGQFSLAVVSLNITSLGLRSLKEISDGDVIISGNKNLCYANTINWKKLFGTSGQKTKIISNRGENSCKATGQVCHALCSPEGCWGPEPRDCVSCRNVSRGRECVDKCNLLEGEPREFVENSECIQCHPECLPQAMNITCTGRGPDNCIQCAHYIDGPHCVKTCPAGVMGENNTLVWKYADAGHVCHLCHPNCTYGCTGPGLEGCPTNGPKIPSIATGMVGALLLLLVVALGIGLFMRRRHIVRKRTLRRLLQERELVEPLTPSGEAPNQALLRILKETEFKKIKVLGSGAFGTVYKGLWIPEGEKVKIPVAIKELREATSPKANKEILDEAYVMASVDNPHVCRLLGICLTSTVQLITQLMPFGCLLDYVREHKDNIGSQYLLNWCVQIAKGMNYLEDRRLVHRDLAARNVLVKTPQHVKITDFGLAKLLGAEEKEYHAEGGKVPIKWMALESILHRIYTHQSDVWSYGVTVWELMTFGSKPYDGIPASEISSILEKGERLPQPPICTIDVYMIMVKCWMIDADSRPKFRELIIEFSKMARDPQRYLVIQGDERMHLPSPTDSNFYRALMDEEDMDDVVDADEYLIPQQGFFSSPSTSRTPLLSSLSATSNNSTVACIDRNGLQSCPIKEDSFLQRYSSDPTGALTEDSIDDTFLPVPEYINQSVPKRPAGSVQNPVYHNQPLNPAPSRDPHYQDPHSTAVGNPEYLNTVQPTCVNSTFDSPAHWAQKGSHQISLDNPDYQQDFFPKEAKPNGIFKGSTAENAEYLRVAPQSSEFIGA
# [18] = molecular target: Follistatin-related protein 3 (Homo sapiens) (UniProt O95633); assay: FSTL3 binders on small-molecule microarrays, primary screen, biochemical, small-molecule microarray, 635 nm fluorescence (AID 1105); conditions: FSTL3 binding, higher = more signal;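 further: score merges emission near 667 nm and signal to noise per printed spot across three slides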
# Chain of Follistatin-related protein 3 (Homo sapiens) (O95633 whole entry, looked up): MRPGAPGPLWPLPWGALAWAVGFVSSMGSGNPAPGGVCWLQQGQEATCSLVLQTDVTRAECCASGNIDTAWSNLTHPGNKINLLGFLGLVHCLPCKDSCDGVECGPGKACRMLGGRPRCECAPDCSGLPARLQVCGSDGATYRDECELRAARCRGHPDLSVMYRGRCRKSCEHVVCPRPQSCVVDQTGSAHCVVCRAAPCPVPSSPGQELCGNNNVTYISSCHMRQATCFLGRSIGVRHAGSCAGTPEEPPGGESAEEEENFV
# [19] = molecular target: Dickkopf-related protein 1 (Homo sapiens) (UniProt O94907); assay: DKK1 binders on small-molecule microarrays, primary screen, biochemical, small-molecule microarray, 635 nm fluorescence scan (AID 1106); conditions: DKK1 binding, higher = more signal;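 further: score merges emission near 667 nm with signal to noise over three replicate slides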
# Chain of Dickkopf-related protein 1 (Homo sapiens) (O94907 whole entry, looked up): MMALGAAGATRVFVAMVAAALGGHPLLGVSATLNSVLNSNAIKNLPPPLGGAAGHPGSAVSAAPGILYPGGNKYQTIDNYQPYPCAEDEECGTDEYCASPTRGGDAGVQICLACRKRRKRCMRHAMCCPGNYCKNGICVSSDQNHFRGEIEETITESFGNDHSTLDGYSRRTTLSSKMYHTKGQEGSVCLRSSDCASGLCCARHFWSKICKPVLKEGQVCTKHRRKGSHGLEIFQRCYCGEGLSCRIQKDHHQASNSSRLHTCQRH
# [20] = tested on: Inhibin beta A chain (activin A); assay: INHBA (activin A) binders on microarrays, primary screen, biochemical, small-molecule microarray, 635 nm fluorescence scan (AID 1107); conditions: small-molecule microarray binding, higher = more signal;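 further: mouse activin A protein probed at 4.33 µg/mL on printed slides; score merges bound-protein fluorescence near 667 nm with spot signal-to-noise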
SMILES,composite z-score [1],z-score [2],z-score [3],z-score [4],composite z-score [5],z-score [6],composite z-score [7],composite z-score [8],composite z-score [9],composite z-score [10],composite z-score [11],composite z-score [12],composite z-score [13],z-score [14],composite z-score [15],composite z-score [16],composite z-score [17],composite z-score [18],composite z-score [19],composite z-score [20]
Cc1ccccc1C(O)C1C=CC2C(=O)N(c3ccccc3)C(=O)C2N1Nc1ccccc1 (stereo not given),1.53,0.555 (inactive),0.828 (inactive),0.0369 (inactive),3.42,-0.555 (inactive),0.307,0.219,1.03,0.183,1.37,1.01,1.25,-0.00177 (inactive),0.96,0.65,0.0981,1.17,0.0843,1.45
O=C1C2C=CC(C(O)c3cccs3)N(Nc3ccc([N+](=O)[O-])cc3)C2C(=O)N1c1ccccc1 (stereo not given),0.32,-0.198 (inactive),1.14 (inactive),1.88 (inactive),2.98,-0.0849 (inactive),-0.0636,-0.13,0.788,-0.0947,0.672,0.352,0.25,1.15 (inactive),0.534,0.684,0.346,0.393,0.21,0.796
C=CCOC(=O)[C@@H]1[C@H]2C(=O)O[C@H](c3ccccc3)[C@H](c3ccccc3)N2[C@H](c2ccc(OCCOC(=O)[C@H]3C[C@H]4C(=O)NCC(=O)N4[C@H]3c3cccc(OCCO)c3)cc2)[C@@]12C(=O)Nc1ccc(I)cc12,1.54,0.787 (inactive),1.44 (inactive),3.6 (inactive),2.7,0.002 (inactive),-0.0809,0.963,1.1,0.0712,1.53,0.512,0.494,0.789 (inactive),0.742,1.36,0.725,1.23,1.11,0.118
C=CCNC(=O)[C@H]1[C@@H]2C(=O)O[C@@H](c3ccccc3)[C@@H](c3ccccc3)N2[C@@H](c2ccc(OCCO)cc2)[C@]12C(=O)Nc1ccccc12,1.18,1.24 (inactive),0.259 (inactive),2.84 (inactive),3.36,1.35 (inactive),-0.0785,0.167,0.457,-0.194,1.39,-0.106,0.747,-0.152 (inactive),-0.0719,0.164,-0.129,0.227,-0.939,-0.329
COc1ccc(C(=O)Nc2ccc(CN3C(=O)[C@@]4(O[C@@H](CCn5cc(CCO)nn5)[C@H]([Si](C)(C)c5ccc(OC)cc5)[C@H]4C)c4ccccc43)cc2)cc1,1.34,0.704 (inactive),-6.58 (inactive),0.377 (inactive),1.26,-0.583 (inactive),0.0868,0.926,1.11,-0.0271,1.36,0.635,0.559,-1.8 (inactive),0.939,1.14,0.492,1.28,1,1.57
